# Several values for one entry are separate records, joined by “and”; a condition that tells them apart may be missing. Equal entries are not always repeated. Activity calls are given as the source filed them.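 The calls were made as follows, unless noted: active = compounds whose cell count with miR-34 switched on is under 0.7 times the count with it off; inactive = the rest.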
# Experiments:
# [1] = viability loss with induced miR-34 in A549 – imaging, A549 dox-inducible miR-34, nuclei and caspase counts, primary screen (AID 1347080); conditions: A549 miR-34 inducible, Hoechst nuclei count, 48 h; also: test concentration not given here
# [2] = MELAS cybrid and Rieske KO viability enhancers – cell-based, MELAS cybrids, Rieske KO mouse fibroblasts, CellTiter-Glo, primary screen (AID 1508586;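 active = mean z-score across replicates of 1.96 or higher in either the MELAS or the Rieske mutant cell line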;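 also: test concentration not given here; z relative to plate mean and SD of compound and empty wells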); conditions: low glucose
# [3] = galactose survival enhancers in mitochondrial complex I cybrids – cell-based, galactose medium, ATP luminescence, primary screen (AID 1645843;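 active = z-score of at least 1.8 in each of two replicates, scored against plate mean and spread of sample wells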;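 also: positive z means more ATP and so rescue of galactose-driven cybrid death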); conditions: complex I mutant cybrid cells, 72 h, stronger effect = higher value
# [4] = stronger effect = lower value, cell number ratio, induced over uninduced
# [5] = measured here: relative caspase fold change +Dox/-Dox
# [6] = measured here: total cells with miR-34 induction, stronger effect = lower value
# [7] = measured here: total cells without miR-34 induction
# [8] = MELAS cybrid survival, CellTiter-Glo 48 h, stronger effect = higher value
# [9] = Rieske KO mouse fibroblast survival, CellTiter-Glo 72 h
SMILES,"fold change [1, 4]","fold change [1, 5]","cell count [1, 6]","cell count [1, 7]","z-score [2, 8]","z-score [2, 9]",z-score [3]
O=C(Nc1cccnc1)C1CCN(C(=O)c2ccccc2Cl)CC1,0.886 (inactive),1.9,8890,10000,0.0994 (inactive),-0.159,-0.045 (inactive)
COC(=O)CN1CCN(c2ncnc3sccc23)C(C)C1=O (configuration not stated),0.854 (inactive),1.54,7880,9220,0.221 (inactive),0.142,-0.055 (inactive)
O=C(O)CCc1c[nH]c2ccccc12,0.896 (inactive),0.538,8830,9860,0.524 (inactive),-0.334,0.56 (inactive)
COc1ccc(-c2ncnc3sc(C)c(C)c23)c2cccnc12,0.949 (inactive),0.85,7370,7760,0.0989 (inactive),-0.295,-0.525 (inactive)
O=C(O)c1cccc2c(-c3ccccc3)c(-c3ccccc3)[nH]c12,0.883 (inactive),1.11,8700,9850,-0.38 (inactive),-0.101,0.98 (inactive)
COc1ccc(-c2cc(-n3cccn3)ncn2)c(-n2cccn2)c1,0.922 (inactive),1.07,8340,9050,-0.554 (inactive),0.208,-0.595 (inactive)
CCN(CCc1ccccn1)C(=O)c1cc(-c2cnc(N)nc2)nc2c(C)cccc12,0.904 (inactive),1.79,8640,9560,-0.0572 (inactive),-0.177,0.51 (inactive)
CC(=O)NC(CCCN=C(N)N)C(=O)O (configuration not stated),0.897 (inactive),0.717,8640,9630,-1.33 (inactive),-0.192,0.785 (inactive)
O=C(Nc1n[nH]c(-c2ccco2)n1)N1CCc2ccccc2C1,0.896 (inactive),0.879,7540,8420,1.17,3.81,0.1 (inactive)
CC(=O)NCCc1ccc(S(N)(=O)=O)cc1,0.918 (inactive),0.641,7840,8540,0.668 (inactive),-0.256,-0.065 (inactive)
O=C(O)CCc1c(C(=O)O)[nH]c2cc(Cl)cc(Cl)c12,0.85 (inactive),0.683,8390,9880,0.688 (inactive),0.122,0.585 (inactive)
O=C(Cc1noc2ccccc12)NCCOc1cccnc1,0.924 (inactive),1.95,9890,10700,-0.132 (inactive),-0.425,-0.56 (inactive)
CN1CCN(c2ncnc3sccc23)CC1=O,0.928 (inactive),1.32,9620,10400,-0.0885 (inactive),-0.276,-0.54 (inactive)
CN(C)c1ccc(N=Nc2ccccc2C(=O)O)cc1,0.742 (inactive),0.761,2520,3400,-1.2 (inactive),0.626,-0.36 (inactive)
NCC(=O)Nc1ccc(OCc2ccccc2)cc1,0.851 (inactive),0.248,8020,9430,1.42 (inactive),-0.396,-1.35 (inactive)
CCc1ccc(-c2nn(CC(=O)Nc3cnn(C)n3)c3ccccc23)cc1,0.895 (inactive),1.48,6460,7220,-0.0449 (inactive),-0.314,1.09 (inactive)
CN1CCN(Cc2cccc(-n3cccn3)c2)CC1CCO (configuration not stated),0.861 (inactive),3.04,8640,10000,-0.56 (inactive),-0.308,-0.58 (inactive)
O=C(O)c1ccc(-c2ccccc2Cl)o1,0.867 (inactive),0.416,7840,9050,-0.894 (inactive),0.4,0.53 (inactive)

SMILES,"fold change [1, 4]","fold change [1, 5]","cell count [1, 6]","cell count [1, 7]","z-score [2, 8]","z-score [2, 9]",z-score [3]
CCCOc1ccc(CC(=O)O)cc1Cl,0.877 (inactive),0.341,8590,9790,0.699 (inactive),0.326,0.735 (inactive)
O=C(c1cccc2nccnc12)N1CCc2[nH]nc(COc3ccccc3)c2C1,0.845 (inactive),1.54,8640,10200,-0.113 (inactive),-0.39,-0.45 (inactive)
O=C(NCc1ccccn1)c1ccc(Oc2ccccc2)cc1,0.933 (inactive),0.296,8650,9270,0.509 (inactive),-0.417,0.08 (inactive)
CC(NC(CCc1ccccc1)C(=O)O)C(=O)N1CCCC1C(=O)O (configuration not stated),0.974 (inactive) and 0.933 (inactive),2.22 and 0.554,9670 and 8080,9920 and 8660,0.277 (inactive),0.0621,0.69 (inactive)
O=C(O)CCC(=O)Nc1ccc(Br)cn1,0.858 (inactive),0.548,8810,10300,0.399 (inactive),-0.113,0.275 (inactive)
c1ccc2c(CCc3ccncc3)c[nH]c2c1,0.863 (inactive),0.826,7350,8520,1.96 (inactive),-0.242,-0.71 (inactive)
CCc1nc(NC(=O)NC(c2ccccc2)c2ccco2)nn1C (configuration not stated),0.878 (inactive),0.916,8500,9680,-0.443 (inactive),0.186,1.04 (inactive)
O=C(O)c1ccc(-c2ccc(F)cc2)cc1,0.935 (inactive),1.32,7840,8390,-0.835 (inactive),-0.109,0.26 (inactive)
O=c1cc(-c2cccnc2)nc(-c2ccc(CN3CCCC(CO)C3)cc2)[nH]1 (configuration not stated),0.899 (inactive),2.12,7730,8590,-0.0299 (inactive),-0.608,-0.56 (inactive)
COc1ccc(OC)c2c1c(C)cc(=O)n2C,0.823 (inactive),0.693,8060,9790,-0.469 (inactive),0.131,-0.615 (inactive)
CCOC(=O)c1c(C)n[nH]c1C,0.871 (inactive),0.655,8840,10200,0.691 (inactive),-0.58,0.425 (inactive)
CCc1cc(CN2CCN(C)C(CCO)C2)on1 (configuration not stated),0.907 (inactive),1.26,8690,9580,0.702 (inactive),-0.294,-0.59 (inactive)
O=C(Nc1c[nH]c2ccccc12)c1cccnc1,0.884 (inactive),1.08,8140,9200,-0.289 (inactive),-0.312,1.14 (inactive)
CN(C)C(=O)c1cc(-c2cnc(-c3ccccn3)nc2)nc2cc(F)ccc12,0.875 (inactive),1.98,8570,9790,-0.444 (inactive),-0.334,-0.41 (inactive)
Cc1nc(C)c(-c2ccnc(N)n2)s1,0.869 (inactive),0.21,8060,9270,0.483 (inactive),-0.306,-0.255 (inactive)
NS(=O)(=O)c1ccc(F)cc1,0.896 (inactive),0.251,9050,10100,0.294 (inactive),-0.158,0.18 (inactive)
CN1CCC(CN(C)Cc2ccc(-c3nc(-c4ccncc4)cc(=O)[nH]3)cc2)CC1,0.939 (inactive),1.26,9330,9930,0.0899 (inactive),0.164,-0.495 (inactive)
COc1ccccc1Cn1ncc2[nH]c(-c3ccccc3OC)nc21,0.835 (inactive),1.7,7580,9090,-0.341 (inactive),-0.0244,2.62 (active)

# From PubChem BioAssay
